Results on 20 compounds are retold here after PubChem BioAssay.

Assay [1] can be described thus: antimalarial activity against Dd2 strain (AID 2302;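 active = growth inhibition above 50% at the single 2 µM test dose, taken to imply half-maximal potency below 2 µM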;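 also: 0% = DMSO untreated growth and 100% = chloroquine plus artemisinin killed control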). Conditions: P. falciparum Dd2 in RBCs, LDH growth readout, 72 h; at 2 µM; stronger effect = higher value.
The nature of assay [2]: HepG2 cytotoxicity, primary screen, cytotoxicity control for P. falciparum antimalarial project, cell-based, ATP luminescence (AID 2303;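 active = inhibition above 50%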;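 also: 0% = DMSO wells and 100% = digitonin-killed cells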). To be noted: HepG2 viability, 24-48 h, at 10 µM, stronger effect = higher value.
In assay [3] the target is L-lactate dehydrogenase (Plasmodium falciparum (isolate CDC / Honduras)) (UniProt Q27743). The assay is described as follows: PfLDH activity inhibition – cell lysate, 3D7 strain, counter-screen for P. falciparum growth inhibition project (AID 2304).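 Also: 0% = vehicle and 100% = reference inhibitor.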 Conditions: P. falciparum 3D7 crude extract, LDH APAD/NBT absorbance; at 2 µM; stronger effect = higher value.
Assay [4] can be described thus: inhibition of 3D7 malaria parasite growth – strain 3D7 (AID 2306).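 Also: 0% = DMSO wells and 100% = chloroquine plus artemisinin control wells.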 Conditions: P. falciparum 3D7 erythrocytic growth, LDH absorbance, 72 h; at 2 µM; stronger effect = higher value.
Assay [5] has as its target Calcium-dependent protein kinase 1 (Plasmodium falciparum (isolate 3D7)) (UniProt P62344). Description: PfCDPK1 kinase inhibitors, biochemical, TCAMS library (AID 1159585; cut-off not given, nearly all actives have IC50 up to about 0.98 µM;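 also: inhibitors leave more ATP so luminescence rises with inhibition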). To be noted: recombinant PfCDPK1, Kinase-Glo ATP depletion luminescence. (Kinase-Glo reads ATP consumption through a luciferase reaction.)
Assay [6] deals with Plasmodium falciparum protein kinase 6 (PK6, PF3D7_1337100) (UniProt Q8IDW1). The assay is described as follows: PfPK6 kinase inhibitors, biochemical, TCAMS library (AID 1159586). To be noted: recombinant PfPK6, Kinase-Glo ATP depletion luminescence.
Assay [7] deals with Protein kinase 7 (PK7), Plasmodium falciparum 3D7 (PF3D7_0213400) (UniProt Q7YTF7). Description: inhibition of Plasmodium PK7 catalytic activity – biochemical, TCAMS antimalarial set, Kinase-Glo luminescence (AID 1159587). Conditions: recombinant PfPK7, Kinase-Glo ATP depletion luminescence.
The target in assay [8] is Calcium-dependent protein kinase 4 (Plasmodium falciparum (isolate 3D7)) (UniProt Q8IBS5). The assay is described as follows: PfCDPK4 kinase inhibitors, biochemical, TCAMS library (AID 1159588; cut-off not given, nearly all actives have IC50 up to about 0.91 µM). Conditions: recombinant PfCDPK4, Kinase-Glo ATP depletion luminescence.

Values without a mark were called inactive. For some of these results: Results with a measured potency or affinity are listed apart. Calls of active or inactive are those of the source. Unless noted, no rule for the calls is given here.

Broadly, the inhibition is the relative decrease from the control value, in per cent.

Sequence of Calcium-dependent protein kinase 4 (Plasmodium falciparum (isolate 3D7)) (Q8IBS5 whole entry, looked up): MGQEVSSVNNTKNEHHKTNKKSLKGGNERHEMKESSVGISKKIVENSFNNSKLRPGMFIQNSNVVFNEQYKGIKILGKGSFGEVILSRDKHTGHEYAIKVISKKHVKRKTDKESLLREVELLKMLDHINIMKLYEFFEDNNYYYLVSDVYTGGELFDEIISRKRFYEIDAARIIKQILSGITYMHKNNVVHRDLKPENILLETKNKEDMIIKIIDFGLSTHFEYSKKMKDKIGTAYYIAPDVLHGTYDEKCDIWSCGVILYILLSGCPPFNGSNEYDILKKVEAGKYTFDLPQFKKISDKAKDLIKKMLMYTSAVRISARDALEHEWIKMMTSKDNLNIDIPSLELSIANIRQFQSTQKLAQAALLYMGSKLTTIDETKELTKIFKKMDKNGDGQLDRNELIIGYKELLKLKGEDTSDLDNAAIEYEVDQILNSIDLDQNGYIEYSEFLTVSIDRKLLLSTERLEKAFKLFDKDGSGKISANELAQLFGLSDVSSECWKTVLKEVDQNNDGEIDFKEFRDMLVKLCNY
Sequence of Plasmodium falciparum protein kinase 6 (PK6, PF3D7_1337100) (Q8IDW1 1-305): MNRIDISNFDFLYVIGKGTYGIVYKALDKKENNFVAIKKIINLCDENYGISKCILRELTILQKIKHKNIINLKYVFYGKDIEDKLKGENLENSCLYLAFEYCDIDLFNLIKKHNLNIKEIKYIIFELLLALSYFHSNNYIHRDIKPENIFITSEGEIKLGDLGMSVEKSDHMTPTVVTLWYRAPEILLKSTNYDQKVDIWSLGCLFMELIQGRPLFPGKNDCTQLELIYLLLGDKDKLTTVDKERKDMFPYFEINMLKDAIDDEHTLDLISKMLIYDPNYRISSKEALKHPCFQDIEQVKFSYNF
Sequence of L-lactate dehydrogenase (Plasmodium falciparum (isolate CDC / Honduras)) (Q27743 whole entry, looked up): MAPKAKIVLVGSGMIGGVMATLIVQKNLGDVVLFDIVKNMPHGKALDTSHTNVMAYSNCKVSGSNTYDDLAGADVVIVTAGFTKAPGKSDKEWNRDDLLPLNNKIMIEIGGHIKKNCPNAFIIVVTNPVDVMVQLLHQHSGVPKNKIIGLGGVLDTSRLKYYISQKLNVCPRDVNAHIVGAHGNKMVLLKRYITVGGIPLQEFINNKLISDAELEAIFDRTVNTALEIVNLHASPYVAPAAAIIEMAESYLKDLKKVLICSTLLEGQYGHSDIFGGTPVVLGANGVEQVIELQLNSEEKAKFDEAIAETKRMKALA
Sequence of Protein kinase 7 (PK7), Plasmodium falciparum 3D7 (PF3D7_0213400) (Q7YTF7 1-343): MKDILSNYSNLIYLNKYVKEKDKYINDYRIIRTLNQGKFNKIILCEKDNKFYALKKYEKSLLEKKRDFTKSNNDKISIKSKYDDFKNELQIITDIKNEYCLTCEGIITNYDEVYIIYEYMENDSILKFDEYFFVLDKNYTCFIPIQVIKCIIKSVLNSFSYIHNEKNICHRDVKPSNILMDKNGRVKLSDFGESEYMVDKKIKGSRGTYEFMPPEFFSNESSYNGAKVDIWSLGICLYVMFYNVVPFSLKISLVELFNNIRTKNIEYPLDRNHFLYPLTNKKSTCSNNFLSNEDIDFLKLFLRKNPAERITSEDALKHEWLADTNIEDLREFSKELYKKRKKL
Sequence of Calcium-dependent protein kinase 1 (Plasmodium falciparum (isolate 3D7)) (P62344 whole entry, looked up): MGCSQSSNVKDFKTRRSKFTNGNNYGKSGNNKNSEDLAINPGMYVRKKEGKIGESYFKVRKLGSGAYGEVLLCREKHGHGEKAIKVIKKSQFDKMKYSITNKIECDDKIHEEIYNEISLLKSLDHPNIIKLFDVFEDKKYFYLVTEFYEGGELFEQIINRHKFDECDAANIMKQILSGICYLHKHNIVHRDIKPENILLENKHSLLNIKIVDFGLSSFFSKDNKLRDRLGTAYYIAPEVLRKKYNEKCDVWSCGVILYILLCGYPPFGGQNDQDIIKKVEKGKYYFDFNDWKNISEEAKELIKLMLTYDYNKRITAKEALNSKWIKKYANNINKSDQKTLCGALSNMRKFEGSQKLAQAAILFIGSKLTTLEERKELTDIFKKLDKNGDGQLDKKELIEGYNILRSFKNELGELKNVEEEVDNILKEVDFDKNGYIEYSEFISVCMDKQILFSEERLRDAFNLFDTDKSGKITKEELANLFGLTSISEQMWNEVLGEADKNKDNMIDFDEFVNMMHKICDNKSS

Take `CSCCC(C(=O)O)N1C(=O)c2ccccc2C1=O` (stereo not given): the values for the growth inhibition in assay [1] and in assay [4] were -3% and 91% (active), respectively. The inhibition in assay [2] is -4%; in assay [3] it was -1%. Also, the outcome in assay [5], in assay [6], in assay [7] and in assay [8] was inactive.

Regarding `O=C(N[C@@H](CC1CCCCC1)C(=O)NCc1cccc2ccccc12)c1ccc(O)c(-c2ccc(Cl)c(Cl)c2)c1`, the growth inhibition in assay [1] is 99% (active); in assay [4] it was 97% (active). Further, the values for the inhibition in assay [2] and in assay [3] were -9% and 2%, respectively. For the same compound, the result in assay [5], in assay [6], in assay [7] and in assay [8] was inactive.

As for `Fc1cccc(C=NNc2ccnc3cc(Cl)ccc23)c1`, the growth inhibition in assay [1] is 91% (active); in assay [4], 99% (active). In addition, the inhibition in assay [2] is 6%; in assay [3], -7%. For the same compound, the outcome in assay [5], in assay [6], in assay [7] and in assay [8] was inactive.

For `COc1cc(NCC(O)CNc2cc(OC)c3ccccc3n2)nc2ccccc12`, the figures for the growth inhibition in assay [1] and in assay [4] were 93% (active) and 100% (active), respectively. The inhibition in assay [2] is 42%; in assay [3], 5%. Also, the result in assay [5], in assay [6], in assay [7] and in assay [8] was inactive.

In the case of `COc1ccc2nccc([C@@H](O)CN3CCC(NC(=O)/C=C/c4ccc5ccccc5n4)CC3)c2c1`, the values for the growth inhibition in assay [1] and in assay [4] were 9% and 91% (active), respectively. Moreover, the results for the inhibition in assay [2] and in assay [3] were 12% and 1%, respectively. Also, the outcome in assay [5], in assay [6], in assay [7] and in assay [8] was inactive.

As for `CC(C)(CN1CCCC1)CN(Cc1ccc(-c2ccc(C(F)(F)F)cc2)cc1)C(=O)Cn1c(CCc2cccc(F)c2F)nc(=O)c2ccccc21`, the growth inhibition in assay [1] is 64% (active); in assay [4] it was 97% (active). Moreover, the figures for the inhibition in assay [2] and in assay [3] were 57% (active) and -3%, respectively. Moreover, the outcome in assay [5], in assay [6], in assay [7] and in assay [8] was inactive.

On to `Cc1cc(NC2CCN(Cc3ccccc3)CC2)nc(NCCCCc2ccccc2)n1`, for which the growth inhibition in assay [1] is 60% (active); in assay [4] it was 100% (active). Further, the inhibition in assay [2] was 65% (active); in assay [3] it was 2%. The outcome in assay [5], in assay [6], in assay [7] and in assay [8] was inactive.

Turning to `O=C(/C=C/c1ccc(Cl)c(Cl)c1)NCCCCCN1CCC(NC(=O)Nc2ccc(Oc3ccccc3)cc2)C1` (stereo not given), the growth inhibition in assay [1] was 6%; in assay [4], 99% (active). In addition, the results for the inhibition in assay [2] and in assay [3] were 35% and 4%, respectively. Besides, the result in assay [5], in assay [6], in assay [7] and in assay [8] was inactive.

As to `COc1ccc(CNC2CCN(C)CC2)cc1-c1ccc(S(=O)(=O)NCc2ccccc2)cc1`, the growth inhibition in assay [1] is 99% (active); in assay [4], 100% (active). For the same compound, the inhibition was 56% (active) in assay [2] and 5% in assay [3]. Moreover, the outcome in assay [5], in assay [6], in assay [7] and in assay [8] was inactive.

As to `Cc1ccccc1CNc1ccc2nc(N)nc(N)c2c1`, the results for the growth inhibition in assay [1] and in assay [4] were 90% (active) and 101% (active), respectively. Besides, the results for the inhibition in assay [2] and in assay [3] were 59% (active) and -3%, respectively. Moreover, the result in assay [5], in assay [6], in assay [7] and in assay [8] was inactive.

Regarding `CC(CCc1ccc(OCc2ccccc2)cc1)NCC(O)c1ccccc1` (stereo not given), the growth inhibition in assay [1] is 72% (active); in assay [4], 86% (active). For the same compound, the inhibition in assay [2] is 9%; in assay [3], -1%. Further, the outcome in assay [5], in assay [6], in assay [7] and in assay [8] was inactive.

On to `CCN(CC)CCc1ccc2c(=O)cc(CCc3cccc(F)c3F)n(CC(=O)N(C)Cc3ccc(-c4ccc(C(F)(F)F)cc4)cc3)c2c1`, for which the values for the growth inhibition in assay [1] and in assay [4] were 45% and 97% (active), respectively. For the same compound, the inhibition was 98% (active) in assay [2] and 1% in assay [3]. For the same compound, the outcome in assay [5], in assay [6], in assay [7] and in assay [8] was inactive.

Turning to `CC(CN1CCN(C)CC1)C(=O)Nc1ccc(-c2csc(-c3nc4ccccc4[nH]3)c2)cc1` (stereo not given), the figures for the growth inhibition in assay [1] and in assay [4] were 26% and 93% (active), respectively. The values for the inhibition in assay [2] and in assay [3] were 15% and -4%, respectively. Further, the result in assay [5], in assay [6], in assay [7] and in assay [8] was inactive.

Turning to `CC(=O)Nc1cccc(CNCc2ccc(-c3cnc(N4CCCC(C)(C)C4)nc3)cc2)c1`, the figures for the growth inhibition in assay [1] and in assay [4] were 75% (active) and 93% (active), respectively. Also, the inhibition in assay [2] was 10%; in assay [3], 0%. Besides, the outcome in assay [5], in assay [6], in assay [7] and in assay [8] was inactive.

In the case of `COc1c(CNCCCCCCNCc2c(OC)c(OC)c3ccccc3c2OC)c(OC)c2ccccc2c1OC`, the results for the growth inhibition in assay [1] and in assay [4] were 98% (active) and 96% (active), respectively. Moreover, the inhibition in assay [2] is 100% (active); in assay [3], -2%. Besides, the result in assay [5], in assay [6], in assay [7] and in assay [8] was inactive.

In the case of `Cc1ccccc1NC(=S)NC1CCN(CCCCCNC(=O)/C=C/c2ccc(Cl)c(Cl)c2)CC1`, the growth inhibition in assay [1] is 7%; in assay [4] it was 99% (active). Further, the inhibition is 14% in assay [2] and 2% in assay [3]. The result in assay [5], in assay [6], in assay [7] and in assay [8] was inactive.

`Cn1c2c(c3ccccc31)CN(CCC1(c3ccc(Cl)c(Cl)c3)CN(C(=O)c3ccccc3)CCO1)CC2` (stereo not given): the results for the growth inhibition in assay [1] and in assay [4] were 88% (active) and 97% (active), respectively. Also, the inhibition was 10% in assay [2] and 3% in assay [3]. Further, the outcome in assay [5], in assay [6], in assay [7] and in assay [8] was inactive.

In the case of `Cc1cccc2[nH]c(-c3ccc(-c4cccc(NC(=O)C(C)CN(C)C)c4)cc3)nc12` (stereo not given), the growth inhibition is 61% (active) in assay [1] and 99% (active) in assay [4]. Also, the inhibition is 20% in assay [2] and 1% in assay [3]. Besides, the result in assay [5], in assay [6], in assay [7] and in assay [8] was inactive.

Turning to `O=C(/C=C/c1ccc(Cl)c(Cl)c1)NCCCCCN1CCC(NC(=O)NC2CCCCCC2)CC1`, the growth inhibition is 41% in assay [1] and 99% (active) in assay [4]. The inhibition is 15% in assay [2] and -3% in assay [3]. Also, the outcome in assay [5], in assay [6], in assay [7] and in assay [8] was inactive.

Take `COc1ccc2nc3cc(Cl)ccc3c(NCCNCC(O)CO)c2n1` (stereo not given): the growth inhibition was 101% (active) in assay [1] and 100% (active) in assay [4]. For the same compound, the figures for the inhibition in assay [2] and in assay [3] were 12% and 2%, respectively. Moreover, the result in assay [5], in assay [6], in assay [7] and in assay [8] was inactive.
